Source: PubChem BioAssay (several laboratories)
Hits are enriched below; roughly 1.8% of the tested compounds scored in any of these assays.
PfHsp40 yeast: rescue of yeast from PfHsp40 toxicity, primary screen, S. cerevisiae, ATP luminescence | hit rate 0.68% among 340,000 | growth rescue, % at 12.5 µM | S. cerevisiae expressing PfHsp40, growth rescue; in the data active = growth rescue above about 28%, passing the limit was not always enough; inconclusive = no clear call, values can overlap the other calls;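 note: yeast W303a lacking pdr1 and pdr3 grown in galactose medium; growth measured after three days at 30 °C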
SSB-PriA inh: inhibitors of Klebsiella pneumoniae PriA binding to SSB C-terminal tail, primary screen, biochemical, AlphaScreen. AlphaScreen SSBct-PriA binding, biotinylated peptide. PriA–SSB C-terminal tail interaction (Klebsiella pneumoniae). inhibition, % at 33 µM. hit rate 0.6% among 430,000; in the data active = inhibition mostly above about 37%, no sharp cut-off; inactive = mostly below about 20%
PrPC TRFRET: inhibitors of human cell surface prion protein PrPC, primary screen, cell-based, TR-FRET | Major prion protein (Homo sapiens), P04156 | inhibition, % at 13.8 µM | hit rate 0.43% among 370,000 | TR-FRET read-out; in the data active = inhibition above about 24%
PrP 5UTR inh: inhibition of PrP 5' UTR reporter expression. cell-based PrP 5' UTR mRNA reporter, plate reader. inhibition, % (concentration not given with the values). hit rate 0.35% among 340,000; in the data active = inhibition above about 52%
MazF activator: activators of E. coli MazEF toxin-antitoxin RNase, primary screen, biochemical, fluorescence, uHTS. Endoribonuclease toxin MazF (Escherichia coli (strain K12)), P0AE70. FAM/BHQ RNA-DNA oligo cleavage fluorescence, 5 h. activation, % at 20 µM. hit rate 0.32% among 350,000; in the data active = activation above about 50%
Target sequence (P0AE70 whole entry, looked up): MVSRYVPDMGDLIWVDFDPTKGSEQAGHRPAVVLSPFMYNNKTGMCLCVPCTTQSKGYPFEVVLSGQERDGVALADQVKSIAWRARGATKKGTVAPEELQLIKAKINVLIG
Each line names hits and unclear results; the compound was inactive in the other large screens; ! = not confirmed by another sample.

O=C(COc1ccc([N+](=O)[O-])cc1)NNC(=S)NC(=O)c1ccc(Br)cc1	none
COc1ccc2nc3cccc(OC)c3nc2c1	none
COC(=O)c1cc(C)sc1NC(=O)C1C2C=CC(CC2)C1C(=O)O (stereo not given)	none
O=C1CNC(=O)/C1=C\N1CCCCC1	none
O=C(COc1ccc2c3c(c(=O)oc2c1)CCC3)c1ccc2c(c1)OCO2	MazF activator 124.6
O=C(N/N=C/c1ccc(O)cc1)c1cc(-c2ccc3c(c2)OCO3)n[nH]1	PrPC TRFRET 25 (no result: SSB-PriA inh)
O=C(Nc1ccccc1)Nc1nnc(Cc2ccc(F)cc2)s1	none
COc1ccccc1OCc1cc(C(=O)N2CCN(C)C(c3ccccc3)C2)no1 (stereo not given)	none
CC(C)C(=O)NC(c1ccco1)c1ccc2cccnc2c1O (stereo not given)	PfHsp40 yeast 297
Cc1cc(C)c(C)c(N=Nc2nc3ccccc3n2C)c1C	SSB-PriA inh 68
Cn1cccc1C=NNC(=O)c1cc2ccccc2cc1O	SSB-PriA inh 43 (no result: PfHsp40 yeast, PrPC TRFRET, PrP 5UTR inh, MazF activator)
COc1ccc(N2CCN(C(CNC(=O)C3CCCCC3)c3cccnc3)CC2)cc1 (stereo not given)	none
S=c1[nH]nc(-c2ccccn2)n1N=Cc1ccccc1	SSB-PriA inh 74 (no result: PfHsp40 yeast, PrPC TRFRET, PrP 5UTR inh, MazF activator)
COc1ccc(-n2c(SCCN(C)C)nc3ccccc3c2=O)cc1	none
O=C(CSc1ccc(-c2ccccn2)nn1)Nc1ccccc1F	SSB-PriA inh 84 (no result: PfHsp40 yeast, PrPC TRFRET, PrP 5UTR inh, MazF activator)
O=C(c1cccc(F)c1)N1CCN(C2CCCCC2)CC1	PfHsp40 yeast 54
COc1ccc(/C=C/CN2CCCC(CO)(Cc3cccc(Cl)c3)C2)cc1 (stereo not given)	none
O=C(NNC(=O)c1ccccn1)c1ccccn1	SSB-PriA inh 58 (no result: PfHsp40 yeast, PrPC TRFRET, PrP 5UTR inh, MazF activator)
Cc1c(C(=O)OCC[N+]2(C)CCCCC2)oc2ccccc12	none
CCN1CCN(C(=O)C2CCN(C(=O)Nc3ccccc3)CC2)CC1	none
CC(C)OC(=O)CSc1ccc([N+](=O)[O-])cc1[N+](=O)[O-]	SSB-PriA inh 59 (no result: PfHsp40 yeast, PrPC TRFRET, PrP 5UTR inh, MazF activator)
Cc1cc2cc(CNC(=O)NC3CCCCC3)ccc2n1C	SSB-PriA inh 45!
CCN1C(=O)NC(=O)/C(=C\c2cn(CC(=O)N3CCCCC3C)c3ccccc23)C1=O (stereo not given)	MazF activator active (no result: PrPC TRFRET)
CCOC(=O)c1c(NC(=O)c2nc3ccccc3s2)sc2c1CC(C)(C)NC2(C)C	none (no result: PfHsp40 yeast, PrPC TRFRET, PrP 5UTR inh, MazF activator)
CCOc1ccc(NC(=S)NC23CC4CC(CC(C4)C2)C3)cc1	none
O=C(/C=C/c1ccccc1Cl)NCCc1ccc(F)cc1	PfHsp40 yeast 39
CN(C)/N=C/c1ccc([N+](=O)[O-])cc1[N+](=O)[O-]	PfHsp40 yeast 31 (no result: SSB-PriA inh)
Nc1nc2nc(-c3ccc(OCc4ccccc4)cc3)cc(C(F)(F)F)n2n1	MazF activator 58.0
CN1C(=O)c2cc(NS(=O)(=O)c3ccc(F)cc3)ccc2OC[C@H]2O[C@@H](CC(=O)NCC(F)(F)F)CC[C@@H]21	none (no result: PfHsp40 yeast, SSB-PriA inh, PrP 5UTR inh, MazF activator)
C[C@]12CC[C@H]3C(CCC4(O)CC(O)CC[C@]34C=O)C1=CC[C@H]2c1ccc(=O)oc1 (stereo not given in full)	none (no result: PrP 5UTR inh)
COc1ccc(-c2cc(-c3ccc(OC)cc3)[nH]n2)cc1	PfHsp40 yeast 53
COc1ccc(N(CC(=O)NN=C2CCN(C)CC2)S(=O)(=O)c2ccc(NC(C)=O)cc2)cc1	none
Cc1cccc(OP(=O)(NCc2ccccc2)Oc2cccc(C)c2)c1	PfHsp40 yeast 118
CCc1ccc(NC(=O)CSc2ccccn2)cc1	PfHsp40 yeast 62
Cc1ccc(O)c(N=Nc2ccc(S(=O)(=O)N3CCCC3)cc2)c1	none
COc1ccc(NC(=O)CSC2=Nc3cccnc3Nc3ccccc32)cc1OC	SSB-PriA inh 44.0 (no result: PfHsp40 yeast, PrPC TRFRET, PrP 5UTR inh, MazF activator)
O=C(Nc1ccon1)C1CCN(S(=O)(=O)c2cccs2)CC1	none
O=C(O)c1cc(-n2cccc2)ccn1	SSB-PriA inh 95 (no result: PfHsp40 yeast, PrPC TRFRET, PrP 5UTR inh, MazF activator)
COc1ccc(N(C)S(=O)(=O)c2cccc(C(=O)OC(C)C(=O)NC3CCCCC3C)c2)cc1 (stereo not given)	none
COc1ccc(C)cc1S(=O)(=O)N1CCN(C(=O)c2ncoc2-c2ccc(C)cc2)CC1	none
